Molecules are shown by their SMILES. Compounds without any hit were thinned out: in the full panel of roughly 83,000, 20% have a hit.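 96-well plates, one dose, 48 hours. Percent growth reported; active if below 10.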 A number with no mark means an inactive call. The source made the active and inactive calls.

For the test, the system named is KM12 colon. As to the kind of experiment: NCI-60 one-dose screen, 48 h (100 = growth as untreated, 0 = no growth, -100 = all killed). Particulars: 10 µM unless noted. Here is the method:
Growth inhibition of the KM12 human tumor cell line is measured as a screen for anti-cancer activity. Cells are grown in 96 well plates and exposed to the test compound for 48 hours. Compounds are tested at a single concentration, which is 10^-5 M for most compounds. The reported endpoint is percent growth (GI% or GIPRCNT), where numbers from 0 - 100% represent growth inhibition, and numbers from -100% - 0 represent cell death. For example, a value of 40 represents 60% growth inhibition. A value of 0 means no net growth occurred over the course of the experiment. A value of -40 indicates 40% of cells at the beginning of the experiment died by the end of the experiment. A value of -100 means all cells are dead at the end of the experiment.
NCI-60 Human Tumor Cell Lines Screen was performed using the standard one-dose NCI protocol, which is described in more detail at https://dtp.cancer.gov/discovery_development/nci-60/default.htm.
Compounds with GIPRCNT values below 10 were considered active. Activity score was based on GIPRCNT using the following formula: […]
Score is 0 for GIPRCNT values of 100 or above, 50 for GIPRCNT values of 0, and 100 for GIPRCNT values of -100.
Consider `CC(OC(=O)Nc1cccc(Cl)c1)C(=O)O` (stereo not given), for which the growth was 101%. Regarding `NNC(=O)Cc1ccccc1`, the growth is 80.1%.

With `Clc1ccc(Nc2ncnc3c2sc2ncccc23)cc1`, the growth was 56.2%. The same measure for `CCCCN(CCCC)CCC(=O)c1ccc(OC)c2ccccc12`: 71.1%. In the case of `CC1CCN(Cc2ccc(NC(=O)c3cc4ccc5cccnc5c4[nH]3)cc2)CC1`, the growth is 15.1%.

In the case of `COc1c(B(O)O)cccc1-c1nc2c(F)cc3n[nH]c(C)c3c2c2c1CCCC2`, the growth is 20.5%. In the case of `COc1cc2c(cc1OC)C(=O)OC2`, the growth is 113%. As for `O=C(/C=C/c1cccc([N+](=O)[O-])c1)c1ccc(Nc2nc(N3CCCCC3)nc(N3CCCCC3)n2)cc1`, the growth was 85.5%. Turning to `FC(F)(F)c1ccc(/C=N/Nc2nnc3n2N=C(c2ccc(Cl)cc2)CS3)cc1`, the growth is 76.9%. As for `Cc1ccc(Nc2nc(NCCO)c3ccccc3n2)cc1C`, the growth was 9.68% (active). Consider `Cn1nc(C(F)(F)F)cc1-c1c[nH]c(OCc2ccc(Cl)cc2)c(-c2ccc(Cl)c(C(F)(F)F)c2)c1=O`, for which the growth was 8.85% (active). Consider `COc1ccc(-c2nn(-c3cccc(Cl)c3)cc2/C=C2\C(=N)N(c3ccccc3)N=C2N)cc1`, for which the growth is -25.2% (active). Consider `CCOCC(O)(c1ccc(Cl)cc1)c1ccc(Cl)cc1`, for which the growth was 90.4%. On to `CCOC(=O)c1ccc(NC(=O)NC2=NCCS2)cc1`, for which the growth was 15.5%.

Take `COc1ccc(Sc2[nH]c(C=O)c3ccccc23)cc1`: the growth was 22%. Take `O=C1C=CC(=O)N1CO`: the growth was 128%. As for `CN1CCN(Cc2ccc(NC(=O)c3cncc(C#Cc4cnc5cccnn45)c3)cc2C(F)(F)F)CC1`, the growth is -12.3% (active).

`COc1c(B(O)O)cccc1-c1nc2ccc3[nH]ncc3c2c2c1CCCC2`: the growth is 1.71% (active). On to `CC1=C(C(=O)Nc2ccc(F)cc2)C(c2ccc(C)cc2)C2=C(CC(C)(C)CC2=O)N1` (stereo not given), for which the growth is 102%. In the case of `C=CCN(CCOC(=O)c1ccc([N+](=O)[O-])cc1)CCOC(=O)c1ccc([N+](=O)[O-])cc1`, the growth was 103%. As to `CC(=O)c1ccc(-n2c(-c3cc(-c4ccsc4)n[nH]3)n[nH]c2=S)cc1`, the growth is 100%.

Take `COc1ccc2c(c1)N(CCO)C1=C(C(=O)OC1)C2c1cccc(Br)c1` (stereo not given): the growth is -31.2% (active).

`Cc1c(-c2ccc(-c3ccccc3F)cc2)nc2ccc(F)cc2c1C(=O)O`: the growth was 35.2%. On to `CCCCCCCCCCCCCCC(C(=O)OCC)C(=O)OCC`, for which the growth was 108%. As to `NCCCOc1cc2ccccc2cc1C(=O)NCCCOc1cc2ccccc2cc1C(=O)Nc1ccc(Cl)cc1O`, the growth is -2.6% (active). As for `COc1cc(C2CC(c3ccc(Nc4ccnc5cc(Cl)ccc45)cc3)=NN2c2ccccc2)cc(OC)c1OC` (stereo not given), the growth was 47.9%. Take `CCCCn1c(C)nc2cc(Nc3nc(Cl)nc4nc[nH]c34)ccc21`: the growth is 97.3%. Consider `Cn1c(=O)c2[nH]c(Cc3ccc4c(c3)OCO4)nc2n(C)c1=O`, for which the growth is 108%. Consider `Cc1ccc(NC(=O)c2[nH]c(SCCN(C)C)nc2-c2ccc(F)cc2)cc1Nc1ccc2ncn(C)c(=O)c2c1`, for which the growth was 49.6%. The same measure for `Fc1ccc2c(CN3CCO[C@H](COc4cccc(Cl)c4)C3)c[nH]c2c1`: 38.9%; for `CCN(CC)CCC(CNc1ccnc2cc(Cl)ccc12)c1ccc(O)cc1` (stereo not given): 82%. Take `CC(=O)N(C)c1ccc(Nc2cc(C)[nH]c3ccc4ncnc4c23)cc1`: the growth is 67.6%. In the case of `Cc1cc(-c2nnc(/C=C/c3ccc4c(c3)OCO4)o2)n[nH]1`, the growth was 36.1%.

Take `Cc1cc(O)ccc1C1=NN(c2ccc(S(N)(=O)=O)cc2)C(=O)CC1`: the growth is 22.7%.

As to `COc1cccc(OCC(O)CN2CCN(c3ccccc3)CC2)c1` (stereo not given), the growth is 112%.

For the molecule `Nc1ccc(C(OC(=O)c2cc3ccccc3c(Cc3c(O)c(C(=O)OC(c4ccc(N)cc4)(c4ccc(N)cc4)c4ccc(N)cc4)cc4ccccc34)c2O)(c2ccc(N)cc2)c2ccc(N)cc2)cc1`, the growth was 5.29% (active). Under `COc1ccc(-c2nc(-c3cc(OC)cc(OC)c3)[nH]c2-c2ccc(OC)cc2)cc1` stands 46.5%; under `COc1ccc(C(=O)c2c(N)nc3n2CCCC3)cc1OC`, 101%. Turning to `COc1ccc(C2=Nn3c(nnc3-c3ccc(Cl)cc3N)SC2)cc1`, the growth was 110%. As to `C/C(=N\NC(=S)Nc1ccccc1)c1ccccn1`, the growth is 29.7%.
